Source: PubChem BioAssay AID1159580 (chemical genetic matrix, 2015)
Hit rate of the full screen: of about 5,500 compounds, about 2,000 (36%) were called active. About 18% were inconclusive and are not listed. Rule as the data show it: active = normalized growth mostly below about 0.91 (no sharp cut-off); inconclusive = no clear call, values can overlap the other calls; inactive = mostly above about 0.92. The list shows a part of the results.

Experiment: chemical genetic growth profiling, strain panel (AID 1159580);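 also: tested at 20 µM; growth read once vehicle control cultures reached saturation at 30 °C; 1 = growth at the plate median or of vehicle wells; lower values mean less growth of the strain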
Details: S. cerevisiae deletion strains, growth OD

Measured: normalized growth

CNCCC(Oc1ccccc1C)c1ccccc1 (configuration not stated)
inactive: locus YAL040C, strain CLN3, stronger effect = lower value 0.978 | locus YCL061C, strain MRC1 (second series), stronger effect = lower value 0.995 | locus YDR150W, strain NUM1, stronger effect = lower value 0.994 | locus YDR363W, strain ESC2, stronger effect = lower value 0.968 | locus YER002W, strain NOP16, stronger effect = lower value 0.995 | locus YMR263W, strain SAP30, stronger effect = lower value 0.982 | locus YMR307W, strain GAS1, stronger effect = lower value 0.971 | locus YNL128W, strain TEP1, stronger effect = lower value 1.05 | locus YNL153C, strain GIM3, stronger effect = lower value 0.984 | locus YNL175C, strain NOP13, stronger effect = lower value 1.04 | locus YNL197C, strain WHI3, stronger effect = lower value 1.02 | locus YNL224C, strain SQS1, stronger effect = lower value 1.08 | locus YNL322C, strain KRE1, stronger effect = lower value 0.96 | locus YOR083W, strain WHI5 (second series), stronger effect = lower value 1 | locus YPL055C, strain LGE1, stronger effect = lower value 0.984 | locus YPL241C, strain CIN2, stronger effect = lower value 1

C/C(=N/NC(N)=S)c1csc(-c2ccccc2)n1
inactive: locus YAR019C, strain CDC15, stronger effect = lower value 0.917 | locus YBL105C, strain PKC1, stronger effect = lower value 0.947 | locus YBR135W, strain CKS1, stronger effect = lower value 0.948 | locus YBR136W, strain MEC1, stronger effect = lower value 0.941 | locus YBR160W, strain CDC28, stronger effect = lower value 0.942 | locus YDL017W, strain CDC7, stronger effect = lower value 0.962 | locus YDL028C, strain MPS1, stronger effect = lower value 0.948 | locus YDL101C, strain DUN1, stronger effect = lower value 0.931 | locus YDL108W, strain KIN28, stronger effect = lower value 0.942 | locus YDL132W, strain cdc53, stronger effect = lower value 0.942 | locus YDL214C, strain PRR2, stronger effect = lower value 0.834 | locus YDR052C, strain DBF4, stronger effect = lower value 0.944 | locus YDR054C, strain cdc34, stronger effect = lower value 0.898 | locus YDR226W, strain ADK1, stronger effect = lower value 0.961 | locus YDR477W, strain SNF1, stronger effect = lower value 0.816 | locus YER123W, strain YCK3, stronger effect = lower value 0.698 | locus YER133W, strain GLC7, stronger effect = lower value 0.791 | locus YFL009W, strain cdc4, stronger effect = lower value 0.913 | locus YFL029C, strain CAK1, stronger effect = lower value 0.935 | locus YFR003C, strain YPI1, stronger effect = lower value 0.948 | locus YFR019W, strain FAB1, stronger effect = lower value 0.895 | locus YFR028C, strain CDC14, stronger effect = lower value 0.936 | locus YGR040W, strain KSS1, stronger effect = lower value 0.823 | locus YGR052W, strain FMP48, stronger effect = lower value 0.96 | locus YGR092W, strain DBF2, stronger effect = lower value 0.545 | locus YHR079C, strain IRE1, stronger effect = lower value 0.663 | locus YHR082C, strain KSP1, stronger effect = lower value 1.19 | locus YHR205W, strain SCH9, stronger effect = lower value 0.978 | locus YIL147C, strain SLN1, stronger effect = lower value 0.937 | locus YJL095W, strain BCK1, stronger effect = lower value 0.993 | locus YJL128C, strain PBS2, stronger effect = lower value 1.02 | locus YJL157C, strain FAR1, stronger effect = lower value 0.802 | locus YJR016C, strain ILV3, stronger effect = lower value 0.935 | locus YJR066W, strain TOR1 (second series), stronger effect = lower value 0.625 | locus YJR066W, strain TOR1, stronger effect = lower value 1.01 | locus YKL048C, strain ELM1, stronger effect = lower value 0.948 | locus YKL067W, strain YNK1, stronger effect = lower value 0.864 | locus YKL101W, strain HSL1, stronger effect = lower value 0.886 | locus YKL193C, strain SDS22, stronger effect = lower value 0.932 | locus YKL203C, strain TOR2, stronger effect = lower value 0.852 | locus YLR113W, strain HOG1, stronger effect = lower value 0.964 | locus YLR133W, strain CKI1, stronger effect = lower value 0.863 | locus YLR403W, strain SFP1, stronger effect = lower value 0.717 | locus YML070W, strain DAK1, stronger effect = lower value 0.884 | locus YMR001C, strain CDC5, stronger effect = lower value 0.935 | locus YMR205C, strain PFK2 (second series), stronger effect = lower value 0.883 | locus YMR277W, strain FCP1, stronger effect = lower value 0.914 | locus YNL006W, strain LST8, stronger effect = lower value 0.949 | locus YNL020C, strain ARK1, stronger effect = lower value 0.846 | locus YNL161W, strain CBK1, stronger effect = lower value 0.925 | locus YNL183C, strain NPR1, stronger effect = lower value 0.883 | locus YNL207W, strain RIO2, stronger effect = lower value 0.931 | locus YNL222W, strain SSU72, stronger effect = lower value 0.925 | locus YNL307C, strain MCK1 (second series), stronger effect = lower value 0.754 | locus YOL078W, strain AVO1, stronger effect = lower value 0.92 | locus YOL136C, strain PFK27, stronger effect = lower value 0.837 | locus YOR061W, strain CKA2, stronger effect = lower value 0.829 | locus YOR119C, strain RIO1, stronger effect = lower value 0.823 | locus YOR231W, strain MKK1, stronger effect = lower value 0.739 | locus YOR329C, strain SCD5, stronger effect = lower value 0.943 | locus YPL031C, strain PHO85, stronger effect = lower value 0.776 | locus YPL153C, strain RAD53, stronger effect = lower value 0.789 | locus YPL204W, strain HRR25, stronger effect = lower value 0.774 | locus YPL209C, strain IPL1, stronger effect = lower value 0.945 | locus YPL256C, strain CLN2, stronger effect = lower value 1.05 | locus YPR025C, strain CCL1, stronger effect = lower value 0.95 | locus YPR106W, strain ISR1, stronger effect = lower value 0.945 | locus YPR111W, strain DBF20, stronger effect = lower value 0.968 | strain NNK1, stronger effect = lower value 0.969 | strain TSCII, stronger effect = lower value 0.914
active: locus YHR030C, strain SLT2, stronger effect = lower value 1.46 [resistant]
